The whole screen tested about 330,000 compounds, of which about 4,900 (1.5%) were called active. This is one part of a sample in which actives are shown more often than they occur.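 How the source made its calls: active means inhibition above about 50% at the single test dose (limit read from the data); inactive means the rest.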

The assay addresses Sentrin-specific protease 7 (Homo sapiens) (UniProt Q9BQF6). As to the kind of experiment: blockers of human SENP7 peptidase activity – biochemical, luminescence, uHTS, primary screen (AID 434973).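 Further: plate controls were DMSO with enzyme for no effect and no enzyme buffer wells for full effect.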 The conditions noted are these: recombinant SENP7, Z-RLRGG-aminoluciferin luminescence, 40 min; at 5 µM; hits give high values.
For `CCOC(=O)c1cnc2sccn2c1=O`, the inhibition was 0.0796% (inactive).

`C1=C(CCNc2ncnc3c2cnn3-c2ccccc2)CCCC1`: the inhibition was 56.6% (active).

On to `CCCCC(CC)C(=O)Nc1ccc(Cl)cn1` (centres undefined), for which the inhibition is -1.33% (inactive).

Regarding `Cn1c(NC(=O)c2ccccc2)nc2ccccc21`, the inhibition is 77.2% (active).

Turning to `O=C(Nc1ncc([N+](=O)[O-])s1)C1COc2ccccc2O1` (centres undefined), the inhibition was 96.7% (active).

As to `CC(=O)Nc1cccc(-c2nc3ccccc3s2)c1C`, the inhibition was -8.72% (inactive).

Take `CCCCN=C(N)/C(C(=O)OCC)=C(\O)c1ccc(OC)cc1`: the inhibition was 13.1% (inactive).

Turning to `O=C(CN1C(=O)CC(c2ccccc2)S(=O)(=O)c2ccccc21)NC1CCCC1` (centres undefined), the inhibition was 2.74% (inactive).

With `COc1ccccc1-c1nc(C(F)(F)F)c(OC)o1`, the inhibition is -6.4% (inactive).

For the compound `O=C(COC(=O)c1c2c(nc3ccccc13)CCCC2)c1ccc(Br)s1`, the inhibition was 14.3% (inactive).

`Cc1nn(-c2ccccc2)c2c1c(C)c(CCC(=O)NCC1CCCO1)c(=O)n2C` (centres undefined): the inhibition was -0.922% (inactive).

With `Cc1[nH]n(C(N)=S)c(=O)c1N=Nc1ccc(Cl)cc1Cl`, the inhibition is 51.8% (active).

Regarding `O=C1CC(Cc2ccccc2)C(=O)N1c1ccc(Cl)cn1` (centres undefined), the inhibition was -5.29% (inactive).

With `O=C(COC(=O)c1ccc2ncsc2c1)Nc1ccc(Cl)cc1`, the inhibition is -7.82% (inactive).

`O=C1/C(=C/c2cccs2)CCc2ccccc21`: the inhibition was 97.7% (active).

As to `CCOc1ccccc1NC(=O)c1cccnc1`, the inhibition is -1.12% (inactive).

In the case of `O=C(Nc1ccc(Cl)cn1)c1cnn2cccnc12`, the inhibition was 27.2% (inactive).

For `CCCS(=O)(=O)N1CCCC(C(=O)NCCN2CCCCC2C)C1` (centres undefined), the inhibition was 4.11% (inactive).

For `CCCC(CNC(=O)COC(=O)C1=NNC(=O)CC1)c1ccc(Cl)cc1Cl` (centres undefined), the inhibition was -4.17% (inactive).

For `CC12C(=O)N(c3ccccc3)C(=O)C1C(c1ccccc1)N1CCCN12` (centres undefined), the inhibition is -4.08% (inactive).

Regarding `COc1cc(/C=C(\C#N)c2nc3c(s2)CC(C)CC3)ccc1O` (centres undefined), the inhibition was 2.43% (inactive).

`COCC1CCN(C(=O)C2CCC(=O)N(Cc3cccc(C(F)(F)F)c3)C2)CC1` (centres undefined): the inhibition is 9.9% (inactive).

`CCOc1ccc(NC(=S)N2CCC(NC(=O)c3ccccc3)CC2)cc1`: the inhibition was -5.22% (inactive).

For the compound `O=C(Nc1ccccc1)c1ccc2c(c1)OCO2`, the inhibition is 88.5% (active).

Turning to `COc1ccc(NC(=O)c2ccco2)cc1NC(=O)c1ccc(C#N)cc1F`, the inhibition is 1.99% (inactive).

For `COc1cc(S(=O)(=O)N2CCN=C2c2ccccc2)ccc1Cl`, the inhibition is -10% (inactive).

As to `O=C(N[C@@H](Cc1ccccc1)C(=O)OCc1ccccc1)c1nc[nH]c1C(=O)N[C@@H](Cc1ccccc1)C(=O)OCc1ccccc1`, the inhibition was 4.7% (inactive).

On to `COc1cc2ccccc2cc1C(=O)Nc1nc(C)c(C(C)=O)s1`, for which the inhibition is -4.32% (inactive).

Turning to `O=C(Nc1ccccc1)c1ccc2c(c1)OCCCO2`, the inhibition is 90.7% (active).

Broadly, the inhibition is the relative decrease from the control value, in per cent.

The record behind these values is PubChem BioAssay AID434973 (Sanford-Burnham Center for Chemical Genomics, 2010).
